Out of some 100,000 compounds screened, about 770 (0.77%) were called active. The list comes from a sample in which actives are over-represented; it also holds similar structures and randomly drawn compounds. Values without a mark were called inactive. Rule as the data show it: active = inhibition above about 50%; inactive = the rest.
The molecules below were run against Gag-Pol polyprotein (Human immunodeficiency virus type 1 group M subtype B (isolate HXB2)) (UniProt P04585) (assay: RNase H inhibition, HIV 1 Gag Pol polyprotein, FRET biochemical assay, screening (AID 372)). Conditions: HIV-1 RT RNase H, FRET RNA/DNA substrate fluorescence; at 10 µM; active compounds read high.

SMILES	inhibition
Cc1cccc(/C=N/NC(=O)c2cc(O)cc(O)c2)c1	0%
O=C(Nc1ccc(O)cc1)c1ccc2c(c1)C(=O)N(c1cccc(N3C(=O)c4ccc(C(=O)Nc5ccc(O)cc5)cc4C3=O)n1)C2=O	54% (active)
COc1ccc(N2C(=O)/C(=C/c3cccn3-c3ccccc3)C(=O)NC2=S)cc1	54% (active)
CC(=O)c1c(C)nc(-c2ccc(Cl)cc2)nc1NC(=O)c1ccccc1	59% (active)
CCOc1cc(/C=C(/C#N)C(=O)Nc2ccc(O)cc2)ccc1OC	8%
O=C(Nc1ccc(-c2noc(-c3ccccc3F)n2)cc1)c1cccs1	10%
Cc1ccc(NS(=O)(=O)c2cc(Cl)ccc2Cl)c(C)c1	20%
O=C1/C(=C/c2cccnc2)SC(=S)N1c1cccc(F)c1	3%
CC(=O)c1cccc(NC(=O)c2ccc(OC3CSC3)cc2)c1	8%
O=c1c2cc([N+](=O)[O-])ccc2[nH]c2c1[nH]c1ccccc12	33%
Cc1ccc(C(=O)Nc2cc(-c3nc4ccccc4s3)ccc2Cl)cc1[N+](=O)[O-]	39%
Cc1cc(NS(=O)(=O)c2ccc(NC(=O)c3cc(Cl)cc(Cl)c3)cc2)no1	0%
O=C(NN1C(=O)c2ccc(C(=O)c3ccc4c(c3)C(=O)N(NC(=O)c3ccncc3)C4=O)cc2C1=O)c1ccncc1	0%
Cc1ccc2nc(-c3ccc(NC(=S)NC(=O)c4ccc([N+](=O)[O-])cc4)cc3)oc2c1	50% (active)
O=C(CC1OC(=O)c2ccccc21)c1ccccc1 (centres undefined)	1%
CC(=O)C(=Nc1ccc(C)cc1C)NNc1cc(C(N)=O)c(Cl)cc1Cl	70% (active)
COc1cc(Br)c(CNc2cccc(C)c2)cc1OC	22%
O=C(Nc1nnc(CSCc2ccc(Cl)cc2Cl)s1)Nc1ccc(Cl)cc1Cl	33%
CCOC(=O)C(=Cc1cc(OC)c(O)c([N+](=O)[O-])c1)C(=O)OCC	5%
C=CCN(CC=C)CC(O)CN1C(=O)NC(C)(C)C1=O (centres undefined)	3%
O=S(=O)(c1ccc(-c2csc(Nc3ccc4c(c3)OCO4)n2)cc1)N1CCOCC1	8%
Cc1ccc(-c2nc3ccccc3o2)cc1NC(=S)NC(=O)c1ccccc1C	12%
Cc1ccc(N(CC(=O)NCCOc2ccc(F)cc2)S(=O)(=O)c2ccccc2)cc1C	5%

SMILES	inhibition
COc1ccc(/C=C2/SC(=S)N(C)C2=O)cc1O	43%
CC(C)Cc1ccc(-c2csc(/C(C#N)=C/Nc3ccccc3)n2)cc1	0%
COc1ccc(CNC(=O)C(=O)Nc2ccccc2OC)cc1	44%
Cc1cc(C)cc(OCCOc2cccc(/C=C3\SC(=S)NC3=O)c2)c1	45%
CCC(C(=O)Nc1nc(-c2ccccc2)c(C)s1)c1ccccc1 (centres undefined)	10%
COc1ccc2c(c1)-c1c(ssc1=S)C(C)(C)N2C(=O)c1ccccc1OC	60% (active)
O=C(NC(=S)Nc1cc(Cl)c(Cl)cc1Cl)c1ccc(Cl)cc1	54% (active)
O=C1c2ccccc2C(=O)N1CC(O)Cn1c2ccc(Br)cc2c2cc(Br)ccc21 (centres undefined)	16%
Cc1ccc(C(=O)NC(=S)Nc2cc(Cl)cc(Cl)c2)cc1C	50% (active)
Cc1ccc(-c2nc3ccccc3s2)cc1NC(=O)COc1ccccc1	10%
O=C(N/N=C/c1ccccc1OC(=O)c1sc2ccccc2c1Cl)c1ccc([N+](=O)[O-])cc1	6%
Cc1ccc(/C=C2\SC(=S)N(CCc3ccccc3)C2=O)cc1	3%
Cc1ccc(S(=O)(=O)/N=C2\C=CC(=O)C(Br)=C2)cc1	20%
O=[N+]([O-])c1ccc2nc3c([nH]c4ccccc43)c(N3CCOCC3)c2c1	6%
COc1cc2ccccc2cc1C(=O)Nc1ccc2c(c1)C(=O)c1ccccc1C2=O	38%
Cn1c2ccccc2c2nnc(SCCN3CCOCC3)nc21	0%
COc1ccc(C2CC(=O)C=C(Nc3ccccc3N)C2)cc1OC (centres undefined)	10%
CC(=O)Nc1ccc(C(=O)NCc2ccco2)cc1	57% (active)
O=C(NC(=S)Nc1cc([N+](=O)[O-])ccc1Cl)c1ccccc1Br	18%
CCOc1ccccc1C(=O)Nc1cccc(OC)c1	11%
COC(=O)C1=C(C(=O)OC)SC2(S1)C(C(=O)OC)=C(C(=O)OC)SC1=C2c2cccc(C)c2NC1(C)C	18%
Cc1ccc(C(=O)Nc2ccc3oc(-c4c(F)c(F)c(F)c(F)c4F)nc3c2)cc1	52% (active)
COC(=O)c1c(C)oc2cc(Br)c(OC(=O)c3cccc([N+](=O)[O-])c3)cc12	0%

SMILES	inhibition
CC(C)(C)c1ccc(C(=O)Nc2ccc(NC(=O)c3sc4ccccc4c3Cl)cc2)cc1	24%
Cc1ccc(C(=O)NC(=S)Nc2ccc(Cl)c(-c3nc4ccc(C)cc4o3)c2)cc1	15%
COc1ccc(-c2n[nH]c(=S)n2N=Cc2ccc(-c3ccccc3)cc2)cc1	45%
O=C(Nc1ccc2nn(-c3cccc([N+](=O)[O-])c3)nc2c1)c1ccccc1	22%
Cc1ccc2nc(-c3cccc(NC(=O)c4ccc([N+](=O)[O-])cc4)c3)oc2c1	54% (active)
COc1ccccc1N1CCN(/N=C/C=C\c2ccco2)CC1	8%
O=S(=O)(Nc1cccc(I)c1)c1ccc2ccccc2c1	52% (active)
CCOC(=O)C1=C(C)NC2=C(C(=O)CC(c3ccccc3)C2)C1c1cccc([N+](=O)[O-])c1 (centres undefined)	15%
O=C1CC(NCc2ccc3c(c2)OCO3)C(=O)N1c1ccc(Cl)cc1 (centres undefined)	8%
Cc1c(OCC(N)=O)ccc2c1oc(=O)c1ccccc12	47%
Cc1ccc(-c2ccc(C=C3C(=O)NC(=O)NC3=O)o2)c([N+](=O)[O-])c1	14%
Cc1ccc(S(=O)(=O)Nc2ccc(S(=O)(=O)N3CCOCC3)cc2)cc1[N+](=O)[O-]	0%
O=C(COc1ccc([N+](=O)[O-])cc1)Nc1ccc2oc(-c3ccccc3Cl)nc2c1	53% (active)
O=C(/C=C/c1ccccc1F)c1c(-c2ccccc2)c2cc(Cl)ccc2[nH]c1=O	48%
O=C(Nc1ccc(Cl)cc1)C1CC(=O)N(c2cccc([N+](=O)[O-])c2)C1 (centres undefined)	4%
CCOC(=O)N1CCN(CCC(=O)Nc2ccc3c(c2)OCO3)CC1	16%
O=S(=O)(Oc1ccccc1/C=N/NC(=S)Nc1ccccc1)c1ccccc1	52% (active)
Cc1ccc(NC(=O)/C=C/c2cccc(C(F)(F)F)c2)cc1	12%
Cc1cc(C)c(S(=O)(=O)NC(=O)C23CC4CC(CC(C4)C2)C3)c(C)c1	2%
Ic1ccc(Nc2nc3ccccc3nc2Nc2ccc(I)cc2)cc1	34%
COc1ccc(OC)c(/C=C2\SC(N3CCCCCC3)=NC2=O)c1	11%
O=C1C(=O)N(CN2CCOCC2)c2ccc(Br)cc21	18%
Cc1cc(=O)oc2c(C)c3occ(-c4ccccc4)c3cc12	31%

SMILES	inhibition
O=C1CCCC2=C1C(c1ccccc1Cl)Nc1ccc(C(=O)c3ccccc3)cc1N2 (centres undefined)	1%
COc1cc(C(=O)NN2C(=O)/C(=C/c3ccccc3)SC2=S)ccc1O	4%
O=C1NC(=O)C(=Cc2cccn2-c2ccccc2)C(=O)N1	29%
COc1ccc(C(=O)N2CCN(C(c3ccccc3)c3ccccc3)CC2)cc1OC	13%
Cc1ccc2[nH]c(=O)c(C(=O)/C=C\c3ccccc3)c(-c3ccccc3)c2c1	45%
COc1ccc(C(=O)NC(CC(=O)O)c2ccccc2)cc1 (centres undefined)	0%
Cc1cc2nn(-c3ccc(Cl)cc3)nc2cc1NC(=O)c1ccccc1Br	52% (active)
Cc1sc(NC(=O)c2cc(Cl)ccc2Cl)c(C#N)c1C	4%
CC(C)(C)C1CCC(C(=O)N/N=C/c2ccc(Cl)s2)CC1 (centres undefined)	5%
COc1ccc(-n2cccc2/C=C2/SC(=O)N(C)C2=O)cc1	53% (active)
O=C(N/N=C/c1ccc(I)cc1)C1CC(=O)N(c2ccccc2)C1 (centres undefined)	9%
COc1cccc(/C=C2/SC(=O)N(CNc3ccc(Br)cc3C)C2=O)c1	58% (active)
C=C(C)COc1ccc2oc(-c3ccccc3)c(C(=O)OCC)c2c1	0%
O=C1CS/C(=N/N=C/c2ccc(-c3ccc(Cl)cc3)o2)N1	21%
COc1ccc(Nc2nc(-c3cc4cc(OC)ccc4oc3=O)cs2)cc1	13%
Cc1ccc(-c2n[nH]c(=S)n2N=Cc2ccc(-c3ccccc3)cc2)cc1	56% (active)
O=C(COc1ccccc1Cl)Nc1ccc2nn(-c3ccccc3)nc2c1	53% (active)
C=CCNC(=O)Nc1ccc2nc(-c3ccccc3)c(-c3ccccc3)nc2c1	15%
CCC(Oc1ccccc1)C(=O)Nc1cc(Cl)ccc1Cl (centres undefined)	40%
CCC(C)NC(=O)CSCc1ccccc1Cl (centres undefined)	0%

Reference: PubChem BioAssay AID372 (MTDP, 2006)
